# In the library only some 4% were active in any assay of this set; here they are far more common.
# Beta cell apopt: blocks beta cell apoptosis; protection from apoptosis, % (test concentration not listed); hit rate 0.8% among 300,000; INS-1E cytokine-induced death, ATP luminescence, 48 h; percent of positive-control rescue, neutral wells zero;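 active means Every replicate reaches about 75%, or at least half do and their mean reaches it too, limit read from the data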;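 further: 0% = cytokine-treated negative control wells and 100% = positive control rescue; higher means more ATP so stronger rescue from cytokine killing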
# PAX8 reporter: lowers PAX8-driven luciferase in RMG-I cells; RMG-I TPO-luciferase reporter, SteadyGlo, 24 h; inhibition, % at 12.6 µM; hit rate 1.2% among 360,000;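 active means mean replicate inhibition at least 60% with every replicate also reaching 60%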;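 further: luciferase light reporting Pax8 driven TPO promoter activity; plate controls were median of neutral control wells for no effect and mitoxantrone controls for full effect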
# Mdm2 MdmX PPI: inhibitors of human Mdm2/MdmX interaction; AID 485346; hit rate 3% among 330,000; inhibition, % at 8 µM; O15151+Q00987; SaOS-2 split-luciferase Mdm2/MdmX complementation, luminescence;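 active means inhibition of at least 50% at 8 µM in the primary screen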
# Target sequence (O15151 whole entry, looked up): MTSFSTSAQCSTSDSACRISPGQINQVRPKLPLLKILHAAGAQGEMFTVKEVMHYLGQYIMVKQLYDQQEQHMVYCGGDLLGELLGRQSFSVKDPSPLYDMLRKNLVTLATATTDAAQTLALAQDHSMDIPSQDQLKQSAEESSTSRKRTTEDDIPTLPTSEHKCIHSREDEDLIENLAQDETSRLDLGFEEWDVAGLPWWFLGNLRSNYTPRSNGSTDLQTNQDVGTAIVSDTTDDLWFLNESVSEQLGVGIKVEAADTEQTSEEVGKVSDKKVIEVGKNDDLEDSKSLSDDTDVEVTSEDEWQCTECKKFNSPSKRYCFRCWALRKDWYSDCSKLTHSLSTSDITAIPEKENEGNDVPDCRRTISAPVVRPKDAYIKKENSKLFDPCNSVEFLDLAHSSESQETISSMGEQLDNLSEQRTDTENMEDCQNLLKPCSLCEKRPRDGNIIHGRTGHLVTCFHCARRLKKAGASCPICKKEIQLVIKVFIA
# Target sequence (Q00987 whole entry, looked up): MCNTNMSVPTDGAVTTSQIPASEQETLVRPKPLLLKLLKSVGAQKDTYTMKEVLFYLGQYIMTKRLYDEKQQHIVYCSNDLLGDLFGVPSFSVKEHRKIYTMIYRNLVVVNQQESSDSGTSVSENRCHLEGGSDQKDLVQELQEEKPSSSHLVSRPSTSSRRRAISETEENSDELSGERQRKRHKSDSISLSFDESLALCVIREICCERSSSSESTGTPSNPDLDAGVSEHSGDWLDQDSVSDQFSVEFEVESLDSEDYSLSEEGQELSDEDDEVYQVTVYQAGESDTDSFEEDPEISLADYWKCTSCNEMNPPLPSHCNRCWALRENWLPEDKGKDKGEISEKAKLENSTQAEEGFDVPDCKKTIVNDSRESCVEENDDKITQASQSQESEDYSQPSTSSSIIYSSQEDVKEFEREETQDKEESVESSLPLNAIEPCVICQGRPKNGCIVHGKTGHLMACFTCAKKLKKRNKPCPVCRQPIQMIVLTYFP
# Shn3 3UTR inh: reduces Shn3 3'UTR luciferase signal in osteoblasts | Clone20 osteoblast Shn3 3'UTR firefly luciferase, 24 h | inhibition, % at 12.5 µM | hit rate 0.52% among 360,000 | AID 588674;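 active means mean inhibition of at least 75% with every replicate also reaching 75%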;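 further: 0% = median of neutral control wells and 100% = pilot-screen positive control compound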
# CSC inhib: cancer stem cell inhibition; cancer stem cell-like cells viability, luminescence; inhibition, % at 7.5 µM; hit rate 1.1% among 300,000; AID 2717; in the data active means inhibition above about 75%; tested in HMLE shEcad cells
# Gli-Sufu block: antagonists of Gli-Sufu signaling; Sufu-KO-LIGHT fibroblasts, Gli luciferase reporter luminescence; inhibition, % at 5 µM; hit rate 0.74% among 340,000; AID 588413;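 active means inhibition above about 55%, limit read from the data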;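 further: 0% = DMSO-treated cells and 100% = wells with medium but no cells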
# Mdm2 MdmX conf: human Mdm2/MdmX binding inhibition, confirmed | shares compounds with Mdm2 MdmX PPI | luminescent assay | inhibition, % at 8 µM | hit rate 55% among 10,000; in the data active means inhibition above about 40%
# Full FLuc ctr: full-length luciferase inhibition in Mdm2/MdmX counter-screen; hit rate 77% among 6,200; shares compounds with Mdm2 MdmX PPI; inhibition, % at 8 µM; SaOS-2 full-length luciferase counterscreen, luminescence;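 active means mean inhibition at 8 µM reaching about 37%, which flags the compound as non-specific, limit read from the data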;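 further: p53-null SaOS-2 cells with luciferase driven by a doxycycline-inducible promoter; compound on cells about two nights before reading with doxycycline added after day one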
# * hit, by the source's call; . = not tested or not shown.
SMILES,Beta cell apopt,PAX8 reporter,Mdm2 MdmX PPI,Shn3 3UTR inh,CSC inhib,Gli-Sufu block,Mdm2 MdmX conf,Full FLuc ctr
COc1ccc(OC)c(-n2nnnc2SCC(=O)Nc2ccc3c(c2)OCCO3)c1,1,.,82*,29,-3,4,1,.
C/C(=N\NC(=O)c1nnn(-c2nonc2N)c1CSc1ccccc1)c1ccc2c(c1)OCO2,-3,4,54*,1,.,-6,17,.
CCN(CC)CCN1c2ccccc2Sc2ccc3ccccc3c21,106*,18,56*,54,59,26,37,75*
O=C(C[C@H]1CC[C@@H](NC(=O)C2CCC2)[C@H](CO)O1)Nc1nccs1,.,1,.,.,.,.,.,.
Cc1ccc(S(=O)(=O)Nc2ccc3c(c2)CC(=O)N([C@@H](C)CO)C[C@H](C)[C@@H](CN(C)S(=O)(=O)c2ccc(Cl)cc2)O3)cc1,.,16,.,.,.,.,.,.
O=C(O)c1ccc(-c2nc(-c3ccccc3)c(-c3cccs3)[nH]2)cc1,-3,-15,8,14,-19,-9,.,.
CCN(CC)CCNC(=O)c1ccc(NC(=O)c2ccc(Cl)c(S(=O)(=O)N3CCCCCC3)c2)cc1,12,13,94*,33,9,16,37,.
CC1(C)Cc2c(sc(NC(=O)c3ccc4ncsc4c3)c2C(N)=O)C(C)(C)N1,-10,-47,75*,-48,14,-23,27,.
Cc1cc(C(=O)N/N=C/c2cc(Br)ccc2OC(=O)c2ccccc2)n[nH]1,100*,.,51*,73,61,-22,39,19
COc1ccc(NS(=O)(=O)c2cc(NC(=O)c3ccco3)ccc2N2CCCCC2)cc1,12,28,60*,-6,52,5,40,60*
C/C=C/c1ccc([C@@H]2[C@H](CO)N(Cc3cncnc3)C23CN(C(=O)COC)C3)cc1,.,-9,.,.,.,.,.,.
CC(=O)Nc1cccc(NC(=O)c2cccc(-c3ccc(O)cc3)c2)c1,6,-15,29,-3,.,10,.,.
Cn1ccc2cc(-c3ccc4ncnc(NCc5cccs5)c4c3)ccc21,61,83*,64*,17,.,14,57*,25
COc1cc(/C=C2\CCC/C(=C\c3ccc(O)c(OC)c3)C2=O)ccc1O,-24,35,100*,14,100*,52,89*,22
CC(=O)N(/N=C1\Sc2ccccc2C1=O)c1ccc(C)cc1C,-2,.,65*,64,-2,33,76*,107*
C[C@@H]1CN([C@H](C)CO)C(=O)c2cccc(NC(=O)c3ccncc3)c2O[C@@H]1CN(C)CC1CC1,.,0,.,.,.,.,.,.
Cc1ccc(S(=O)(=O)N(C)C[C@@H]2Oc3ncc(-c4ccncc4)cc3C(=O)N([C@H](C)CO)C[C@H]2C)cc1,.,10,.,.,.,.,.,.
Cc1ccc(S(=O)(=O)N(C)C[C@H]2OCCCC[C@H](C)Oc3ccc(NS(=O)(=O)c4ccc(Cl)cc4)cc3C(=O)N([C@H](C)CO)C[C@H]2C)cc1,.,31,.,.,.,.,.,.
COc1ccc(Nc2nc(-c3sc(C)nc3C)cs2)c(OC)c1,.,-25,65*,-2,57,-6,56*,63*
N#Cc1ccc(-c2cn(-c3ccccc3)c3[n+]2CCCS3)cc1,-3,18,8,16,-21,10,.,.
Cc1cccc(NC(=S)N(CCCN2CCCC2)Cc2cccn2Cc2ccc(Cl)cc2)c1,17,-10,54*,27,60,5,37,23
COc1ccc(C=CC(=O)c2ccc3cc(OC)c(OC)cc3c2)cc1OC,.,-4,.,55,.,.,.,.
N#C[C@H]1[C@H](c2ccccc2-c2cccc(F)c2)[C@@H](CO)N1C(=O)C1CCCC1,.,5,.,.,.,.,.,.
CN1Cc2sc(NC(=S)NC(=O)c3ccccc3)c(C#N)c2CC1(C)C,6,-17,58*,.,9,60*,62*,61*
COc1ccc(-c2[nH]c3ccccc3c2SCCNC(=O)c2ccccc2)cc1,18,.,18,24,39,3,.,.
SMILES,Beta cell apopt,PAX8 reporter,Mdm2 MdmX PPI,Shn3 3UTR inh,CSC inhib,Gli-Sufu block,Mdm2 MdmX conf,Full FLuc ctr
C[C@@H]1CN([C@H](C)CO)S(=O)(=O)c2ccc(C3=CCCCC3)cc2O[C@H]1CN(C)C(=O)Cc1ccncc1,.,8,.,.,.,.,.,.
O=C(NNC(=O)C12CC3CC(CC(C3)C1)C2)c1ccccc1O,70,21,53*,27,0,-1,17,.
O=C1/C(=C/c2ccccc2Cl)SC(=S)N1CCC(=O)N1CCCCC1CCO (stereo not given),-37,45,53*,-48,11,15,24,.
C=C[C@H](Cc1ccccc1)N(Cc1ccccc1)S(=O)(=O)N(Cc1ccccc1)[C@H](C=C)Cc1ccccc1,82*,3,90*,53,21,21,63*,86*
COCCn1c(C)cc(C2=NNC(=Nc3ccc(Cl)cc3Cl)SC2)c1C,0,.,29,5,-2,-3,.,.
COCC(=O)Nc1ccc2c(c1)OC[C@@H](C)N(CCC(F)(F)F)C[C@H](C)[C@H](OC)CN(C)C2=O,.,0,.,.,.,.,.,.
CCOc1ccc(N/C(SCc2cccc([N+](=O)[O-])c2)=C(/C#N)C(N)=O)cc1,-16,-10,-1,-1,-1,4,.,.
O=C(Cc1ccc(S(=O)(=O)N2CCOCC2)s1)Nc1ccccc1Br,0,-3,66*,-21,13,1,0,.
CC1(C)Cc2c(sc(NC(=O)c3ccc(C(=O)c4ccccc4)cc3)c2C(N)=O)C(C)(C)N1,8,35,73*,36,-5,19,57*,34
O=C1NC[C@@H](c2ccccc2)OC(=O)[C@H](Cc2ccc(F)cc2)C/C=C\C[C@H]1CC(=O)N(CCO)Cc1ccccc1,3,22,31,20,.,15,.,.
O=c1c2cc(N3CCOCC3)ccc2[nH]c(=S)n1CCCN1CCN(c2ccccc2F)CC1,2,.,58*,.,.,.,32,.
COc1ccc(S(=O)(=O)N(C)C[C@@H]2Oc3c(NS(=O)(=O)c4ccc(Cl)cc4)cccc3C(=O)N([C@@H](C)CO)C[C@H]2C)cc1,.,2,.,.,.,.,.,.
O=C(Nc1nnc(COc2ccccc2F)s1)Nc1ccccc1F,0,2,13,3,2,0,.,.
O=C(N/N=C/c1ccccn1)c1cc(-c2ccccc2)nc2ccccc12,23,23,71*,4,36,48,3,.
COc1ccc(-c2cc(-c3ccc(Cl)cc3)n[nH]2)c(O)c1,5,-134,-218,-90,28,-30,.,.
C[C@@H]1CCCCO[C@@H](CN(C)C)[C@@H](C)CN([C@@H](C)CO)C(=O)c2cc(NS(=O)(=O)c3cccs3)ccc2O1,.,2,.,.,.,.,.,.
COc1cc(-c2cc(-c3ccc(O)cc3)nc(N)c2C#N)ccc1O,-19,30,81*,6,-11,49,54*,92*
C[C@H]1CN([C@@H](C)CO)C(=O)c2cc(NS(=O)(=O)c3ccc(F)cc3)ccc2O[C@@H]1CN(C)Cc1ccc(Oc2ccccc2)cc1,.,8,.,.,.,.,.,.
CCCNC(=O)N1CC2(C1)[C@H](c1ccccc1)[C@@H](CO)N2C(=O)c1ccncc1,.,0,.,.,.,.,.,.
CO[C@H]1CN(C)C(=O)c2ccc(NC(=O)C3CCCCC3)cc2OC[C@@H](C)NC[C@@H]1C,.,-5,.,.,.,.,.,.
COC(=O)c1c(NC(=O)CSc2ncnc3c2cnn3-c2ccccc2Cl)sc2c1CCCC2,7,33,53*,14,12,10,13,.
